ALDH1A1 inh: blocks purified human ALDH1A1 activity | Purified ALDH1A1, NADH fluorescence, propionaldehyde substrate | Potency, µM (highest dose often 75.3 µM), for inactives: at the highest dose activity, negative = inhibition, hits mostly inhibitors | hit rate 7.3% among 220,000;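 also: potency is read from the fitted curve at half-maximal effect; plate controls were no enzyme wells and a reference inhibitor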
PNC assembly inh: perinucleolar compartment assembly inhibition; PC3M PTB-GFP, PNC prevalence imaging, 16 h; active compounds read low; activity change (PNC), negative = inhibition, % at 10 µM; hit rate 3.1% among 140,000;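 active = readout at or below -70, meaning at least 70% loss of cells showing the perinucleolar compartment, a nuclear body marking cancer cells; inconclusive = readout between -30 and a set limit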;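 also: plate controls were DMSO wells for no effect and camptothecin positive control wells for full effect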
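PC3M cells stably expressing PTB-GFP, 750–1000 cells/well, treated 16 h at 37 °C with compound (23 nl of library stock), in duplicate. After paraformaldehyde fixation and Hoechst stain, imaged at 20x; PNC prevalence scored by image analysis.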
GoLoco inh red: blocks human Gai1 binding to RGS12 GoLoco peptide, red readout; P63096; Gai1:RGS12 GoLoco peptide FP, rhodamine, 10 min; Potency, µM (series often up to 61.6 µM), for the others: at the top dose activity, negative = inhibition, most hits filed as inhibitors; hit rate 0.44% among 230,000; AID 880; active = well fitted inhibition curve with a large enough effect, not every such curve was filed as active; inactive = no such curve, though single readings can be large or run the other way; also: potency is read from the fitted curve at half-maximal effect; % is scaled to controls: 0 for no effect and ±100 for the full control effect; nearly all actives have a fitted effect of over 30% in size
HTT cytoprotect: protects HTT-Q103 PC12 cells, measured by ATP; PC12 HTT-Q103 induced, cytoprotection, ATP luminescence, 40 h; Potency, µM (doses to about 56.4 µM), inactives show cytoprotection (ATP increase), usual class: activators; hit rate 0.14% among 230,000; AID 1471; active = well fitted curve in the direction sought with a large enough effect; inconclusive = small, poorly fitted or top-dose-only effect, or another doubt; inactive = no such curve, though single readings can be large; an effect the other way counts as inactive or inconclusive; also: potency is read from the fitted curve at half-maximal effect; % of control where 0% means no effect; nearly all actives have a fitted effect of over 45% in size
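Cells were plated at 1500 per well in phenol red-free DMEM with 5% equine and 5% calf serum. Tebufenozide (100 nM final) and compounds were added, then ATPlite reagent, and luminescence was read.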
HTT aggregate: inhibitors of mutant huntingtin aggregate formation in PC12 cells; PC12 HttQ103-GFP aggregates, Acumen cytometry, 40 h; hit rate 1.1% among 220,000; Potency, µM (top dose mostly 46.1 µM), for the others: at the top dose activity change, negative = inhibition, usual class: inhibitors; active = well fitted curve in the direction sought with a large enough effect; inconclusive = small, poorly fitted or top-dose-only effect, or another doubt; inactive = no such curve, though single readings can be large; an effect the other way counts as inactive or inconclusive; also: potency is read from the fitted curve at half-maximal effect; % is scaled to controls: 0 for no effect and ±100 for the full control effect; nearly all actives have a fitted effect of over 60% in size
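Read-out: GFP aggregate count by laser scanning cytometer (488 nm excitation, 500-530 nm emission, 1–25 µm objects >6 SD above background). Cells: PC12, inducible HTTex1-Q103-GFP, 100 nM tebufenozide; compounds titrated.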
HPGD inh: blocks human HPGD enzyme activity | P15428 | purified HPGD, NADH fluorescence kinetic, PGE2 substrate | Potency, µM, inactives show at the top dose activity change, negative = inhibition, hits mostly inhibitors | hit rate 4.3% among 150,000; also: potency is read from the fitted curve at half-maximal effect; % is scaled to controls: 0 for no effect and ±100 for the full control effect
Target sequence (P15428 whole entry, looked up): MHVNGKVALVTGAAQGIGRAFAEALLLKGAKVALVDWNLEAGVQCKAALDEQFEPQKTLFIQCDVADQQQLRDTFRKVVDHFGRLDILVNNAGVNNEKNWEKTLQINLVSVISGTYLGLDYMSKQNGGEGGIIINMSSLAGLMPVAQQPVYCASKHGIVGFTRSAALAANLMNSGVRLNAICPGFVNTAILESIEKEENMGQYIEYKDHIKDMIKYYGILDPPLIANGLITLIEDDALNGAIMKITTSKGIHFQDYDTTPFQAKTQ
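NADH formation kinetics: reaction with 30 uM PGE2 and 1 mM NAD+ (final), 20 nM enzyme, Tris-HCl pH 8 with Tween 20, after 15 min compound preincubation at room temperature. Fluorescence change, last versus first of five reads.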
An asterisk follows results filed as active; ? = inconclusive; . = no result given; [ ] = another dose, or the depositor's remark. In the library only some 11% were active in any assay of this set; here they are far more common. Unless noted, calls follow the shape of the dose curve; as a rule, active = well fitted inhibition curve with a large enough effect (not every such curve was filed as active); inconclusive = small, poorly fitted or top-dose-only effect, or another doubt; inactive = no such curve, though single readings can be large or run the other way.

SMILES | ALDH1A1 inh | PNC assembly inh | GoLoco inh red | HTT cytoprotect | HTT aggregate | HPGD inh
CC(=O)CCc1ccc(OC(=O)c2cccnc2)cc1 | 4% | -100* | -10% | 5%[10 µM] | 10% | -8%
Cc1c(C(=O)O)nc(/C=C\C(=O)O)[nH]c1=O | 20%[13.5 µM] | . | 3%[14.2 µM] | -10%[10 µM] | . | -5%
N#C/C(=C\c1cccc(Cl)c1)C(=O)c1ccccc1 | 0.71µM* | . | 0% | -11%[10 µM] | -11%[9.22 µM] | .
Cc1cc(C(=O)COc2ccc(C#N)cc2)c(C)n1-c1ccc2c(c1)OCO2 | 5% | -14 | -1% | -10%[10 µM] | -3% | -4%
CCOC(=O)C(NS(=O)(=O)c1ccc(Br)cc1)C(C)C (stereo not given) | ? | 13 | 2% | 0%[0.074 µM] | -11% | -10%
COc1ccc(C(=O)NNC(=O)c2ccccc2[N+](=O)[O-])cc1Br | -6% | 3 | 7% | . | -15% | -6%
Fc1ccc(C2c3[nH]c4ccccc4c3CCN2Cc2cccn2-c2ncccn2)cc1 (stereo not given) | 10µM* | . | 15% | 18%[10 µM] | 22%[9.22 µM] | .
COc1ccc(-c2noc(C3CCCN(S(=O)(=O)c4ccc(C)c(Cl)c4)C3)n2)cc1OC (stereo not given) | 1% | 9 | . | 10% | -13% | .
Cc1cccc(NC(=S)NNC(=S)NC2CCCCC2)c1C | 2µM* | . | 2% | 18%[10 µM] | 1%[9.22 µM] | .
NC(=S)NNC(=O)Nc1ccc(Cl)c(Cl)c1 | 28µM* | 27 | 15% | 3%[10 µM] | 9% | -20%
O=C(O)c1ccc2c(c1)ncn2C1CCCCC1 | -4% | ? | -1% | 0%[10 µM] | 4% | -11%
COc1ccc2cc(CN(CCc3ccccc3)Cc3nnnn3Cc3ccco3)c(=O)[nH]c2c1 | 0.079µM* | -21 | 16% | -3%[10 µM] | -4% | -12%
COC(=O)c1ccc(Cl)c(NC(=O)c2ccc(-c3ccccc3)cc2)c1 | 13% | 28 | 4% | 3% | 0% | -10%
CC(C)CO/N=C1/C[C@@H](O)[C@@H](O)[C@@H]2[C@@H]3C(=O)N([C@@H](C)c4ccccc4)C(=O)[C@H]3CC[C@@H]12 | 8%[13.5 µM] | . | . | -10%[10 µM] | . | .
COc1ccccc1CN(Cc1cc2c(C)ccc(C)c2[nH]c1=O)Cc1nnnn1Cc1ccco1 | 14µM* | 19 | 7% | -2%[1.9 µM] | ? | -7%
CCOC(=O)C1(Cc2ccccc2C)CCCN(Cc2ccc(NC(C)=O)cc2)C1 (stereo not given) | 6% | . | 7% | 6%[10 µM] | -6%[9.22 µM] | .
O=C1CC(N2CCN(c3ccc(Cl)c(Cl)c3)CC2)C(=O)N1 (stereo not given) | ? | -18 | 0% | 3% | 25µM* | -6%
O=[N+]([O-])c1ccc2nnn(O)c2c1 | -1% | 45 | -3% | . | 7% | -16%
CCc1cc2ccc(C)cc2nc1SCC(=O)NNC(=O)c1ccco1 | 4µM* | ? | 0% | 29%[10 µM] | -13% | 0%
COc1ccc(Cn2nnnc2C(c2cc3ccc(OC)cc3[nH]c2=O)N2CCC(C)CC2)cc1 (stereo not given) | 0.89µM* | 26 | -5% | -10% | -18% | -8%
O=c1c(-c2ccccc2)n[nH]c2ccccc12 | ? | 10 | . | -56% | -7% | .
CC(C)C=O | -15% | . | 9% | -6% | . | -5%
CNC(=O)c1nn(-c2ccc(Cl)cc2)ccc1=O | -8% | 17 | 0% | 16%[10 µM] | 14% | -23%
O=C1c2ccccc2C(=O)N1CCCCN(C(=O)c1ccc([N+](=O)[O-])cc1)c1ccc(Cl)cc1 | 1.6µM* | 6 | 2% | -26% | -13% | -6%
CC(=O)OC[C@@H]1O[C@H](C/C=N\OC[C@@H](C)[C@H](OCc2ccccc2)C(C)C)C=C[C@@H]1OC(C)=O | 4%[13.5 µM] | . | . | 0%[10 µM] | . | .
O=C(CSC1=NCCS1)Nc1cccc2ccccc12 | ? | 17 | 6% | 15% | 9%[1.84 µM] | 14µM*
CCCCNC(=O)N(c1c(N)n(Cc2ccccc2)c(=O)[nH]c1=O)C1CCCC1 | 1% | . | 2% | -30% | -12% | .
